Results as given in PubChem BioAssay AID588726 (The Scripps Research Institute Molecular Screening Center, 2011).
Hit rate of the full screen: of about 360,000 compounds, about 8,200 (2.3%) were called active. No stated cut-off is given here; in the data, active means inhibition above about 27%; inactive means the rest. What follows is part of a selection rich in actives, with near analogues and random picks from the rest.

target: Fructose-bisphosphate aldolase (Mycobacterium tuberculosis (strain ATCC 25618 / H37Rv)) (UniProt P9WQA3); test: M. tuberculosis aldolase activity blockers – biochemical, fluorescence, strain H37Rv, primary screen (AID 588726);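 further: 0% = vehicle and 100% = reference inhibitor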; settings: purified M. tuberculosis FBA, fluorescence read-out, at 1 µM, stronger effect = higher value
Sequence (P9WQA3 whole entry, looked up): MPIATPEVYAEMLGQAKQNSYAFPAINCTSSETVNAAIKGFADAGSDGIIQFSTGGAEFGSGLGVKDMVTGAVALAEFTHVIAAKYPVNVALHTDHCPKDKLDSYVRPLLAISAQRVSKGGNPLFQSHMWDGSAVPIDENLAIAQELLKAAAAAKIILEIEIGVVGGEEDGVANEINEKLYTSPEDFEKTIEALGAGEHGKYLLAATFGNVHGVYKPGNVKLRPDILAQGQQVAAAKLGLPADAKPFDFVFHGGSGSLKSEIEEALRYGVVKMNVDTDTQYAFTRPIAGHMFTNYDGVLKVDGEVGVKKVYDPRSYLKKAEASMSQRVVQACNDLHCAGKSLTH

Row | SMILES | inhibition
1 | Cc1cccc(-c2cnc(C(O)c3ccc4ccccc4c3)[nH]2)c1 (stereo not given) | -1.57% (inactive)
2 | COc1cc(Br)cc(/C=N/c2ncn[nH]2)c1O | -0.39% (inactive)
3 | O=S(=O)(/C=C/c1ccccc1)NCCc1ccccn1 | 1.96% (inactive)
4 | CC(=O)N(CN1C(=O)C2C3C=CC(C3)C2C1=O)c1cccc(Cl)c1 (stereo not given) | -0.27% (inactive)
5 | CCOc1ccc(NC(=O)COc2ccc(C(=O)NC3CCCc4ccccc43)cc2OC)cc1 (stereo not given) | 3.93% (inactive)
6 | Cc1noc(C)c1COc1ccc2ccc(=O)oc2c1 | 28.6% (active)
7 | COC(=O)C1=C(C)N(Cc2ccccc2)C(=NCCCOC(C)C)N[C@H]1c1ccccc1 | -0.81% (inactive)
8 | CCC12CN3CC(CC)(CN(C1)C31C(=O)N(C)c3ccc(C)cc31)C2=O (stereo not given) | -4.48% (inactive)
9 | Fc1ccc(/C=N/n2c(COc3ccccc3)n[nH]c2=S)cc1 | 2.47% (inactive)
10 | CCOC(=O)/C=C/C(=O)OCC(=O)NC(c1ccccc1)c1ccccc1 | 1.96% (inactive)
11 | COc1ccc(S(=O)(=O)Nc2cccc3c2O[C@H](CN(C)S(=O)(=O)c2ccc(OC)cc2)[C@@H](C)CN([C@H](C)CO)C3=O)cc1 | 0.3% (inactive)
12 | CC(=O)N1CCN(C(=O)c2cc(-c3ccc(C)o3)nc3ccccc23)CC1 | 131% (active)
13 | CCC(C)(C)C1CCC(=NNC(=O)c2ccc(Br)o2)CC1 (stereo not given) | -1.67% (inactive)
14 | COc1cccc(N2CCN(c3ccc4nnc(CCC(=O)N5CCN(C)CC5)n4n3)CC2)c1 | 1.71% (inactive)
15 | N#Cc1ccccc1NC(=O)c1cccc(COc2ccc(Cl)cc2Cl)c1 | -1.7% (inactive)
16 | O=C1CCCN1CCCNC(=S)Nc1ccc(F)c(Cl)c1 | -1.02% (inactive)
17 | C[C@@H]1CN([C@@H](C)CO)C(=O)c2c(c3ccccc3n2C)-c2ccccc2CO[C@H]1CN(C)C(=O)C1CC1 | 2.36% (inactive)
18 | Cc1ccc(Br)c(NS(=O)(=O)c2cccc(C(=O)N3CCNC(=O)C3)c2)c1 | -3.11% (inactive)
19 | Fc1ccc(COc2cccc(-c3n[nH]c(=S)o3)c2)cc1 | 29.4% (active)
20 | Cc1nn(Cc2ccccc2)c(C)c1CNC(=O)c1ccc(F)c(S(=O)(=O)N2CCOCC2)c1 | 0.09% (inactive)

Row | SMILES | inhibition
21 | CSc1nnc(-c2ccc(C(F)(F)F)cn2)o1 | 7.82% (inactive)
22 | Cc1nc2nc(COc3ccccc3)[nH]n2c(=O)c1C | 0.07% (inactive)
23 | CC1(C)C(=O)C2(CCCCC2)C(=O)OC1c1cccs1 (stereo not given) | -0.98% (inactive)
24 | COc1ccccc1N1CCN(S(=O)(=O)CCNC(=O)c2ccc(OC(C)C)cc2)CC1 | -0.15% (inactive)
25 | CCNC(=O)COC(=O)CCNC(=O)c1cccc(C)c1 | -2.08% (inactive)
26 | O=c1c2[nH]c3ccc(Cl)cc3c2ncn1Cc1ccccn1 | -2.42% (inactive)
27 | CN(C(=O)c1ccccn1)c1nnc(-c2ccccn2)s1 | 31.6% (active)
28 | O=c1c(-c2ccccc2)coc2cc(O)ccc12 | 32.2% (active)
29 | CC(C)[C@@H](C(=O)O)N(Cc1cccc(CN([C@H](C(=O)O)C(C)C)S(C)(=O)=O)c1)S(C)(=O)=O | 5.75% (inactive)
30 | COc1ccc(OC)c(-c2c(=O)n(OCc3ccccc3Br)c3ccccc3[n+]2[O-])c1 | -1.19% (inactive)
31 | CCC(=O)c1ccc(OC(=O)/C=C/c2cc(OC)c(OC)c(OC)c2)cc1 | 4.81% (inactive)
32 | Cc1ccccc1NC(=O)CCNS(=O)(=O)c1ccc2[nH]c(=O)oc2c1 | -4.94% (inactive)
33 | COc1ccc(-c2coc3c(C(=O)NC(C)C)cccc23)c(C)c1 | -2.36% (inactive)
34 | CC(=O)Nc1ccc(Nc2ncnc3c2nnn3Cc2ccccc2Cl)cc1 | 2.68% (inactive)
35 | CC(C)Cn1c(N)c(C(=O)NCc2cccs2)c2nc3ccccc3nc21 | 48.5% (active)
36 | O=C(NC1CCN(Cc2ccccc2)CC1)c1ccc(Oc2cc(Cl)cc(Cl)c2)o1 | 1.42% (inactive)
37 | O=C(NCc1cccc(Cl)c1)C1=CC=CN2CCS(=O)(=O)N=C12 | 30.5% (active)
38 | CC(=O)Nc1cccc(-c2ccnc3c2CC(C)(C(=O)NCc2ccco2)O3)c1 (stereo not given) | -0.36% (inactive)
39 | O=C(O)Cc1sc(-c2ccc(C(=O)O)cc2)nc1-c1ccccc1 | 37% (active)
40 | C[C@@H]1CN([C@@H](C)CO)C(=O)c2cc(Br)cnc2O[C@@H]1CN(C)C(=O)C1CCCCC1 | -2.01% (inactive)

Row | SMILES | inhibition
41 | Brc1ccc(C2=CC(c3ccco3)n3ncnc3N2)cc1 (stereo not given) | 31.5% (active)
42 | N/C(=N\OC(=O)CCn1cccc(C(F)(F)F)c1=O)c1ccc(OC(F)(F)F)cc1 | 1.82% (inactive)
43 | CN(C)c1cc(-c2ccc(F)cc2)oc(=O)c1Cl | -2.58% (inactive)
44 | O=C1NC(c2cccc(Cl)c2)Nc2ccccc21 (stereo not given) | 30.3% (active)
45 | O=C1c2ccccc2-c2ccccc2NC1O (stereo not given) | -1.24% (inactive)
46 | CCc1nc2c(OCCOc3ccccc3)cccn2c1N(C)C(=O)c1ccc(OC)cc1 | 1.06% (inactive)
47 | CC(=O)NCC(=O)N1CCCC(C(=O)c2ccc3c4c(cccc24)CC3)C1 (stereo not given) | 33.7% (active)
48 | O=C(Nc1ccc(F)c([N+](=O)[O-])c1)C1CC(=O)N(Cc2ccccc2)C1 (stereo not given) | -0.61% (inactive)
49 | CC(=O)NC(NC(=S)Nc1c(C)n(C)n(-c2ccccc2)c1=O)C(Cl)(Cl)Cl (stereo not given) | 4.91% (inactive)
50 | COc1ccc(C2C3=C(CCCC3=O)N(CC(=O)O)C3=C2C(=O)CCC3)cc1 | 47.7% (active)
51 | CC(CO)NCC12CC3CC(CC(C3)C1)C2 (stereo not given) | -1.08% (inactive)
52 | COc1ccc(NC(=O)c2cc3nc(-c4ccccc4)cc(C)n3n2)cc1OC | 1.45% (inactive)
53 | COc1ccc(C(CNC(=O)CSc2ccccc2)N2CCOCC2)cc1 (stereo not given) | 2.08% (inactive)
54 | O=C(COc1ccc(Cl)cc1)Nc1ccc2oc(=O)ccc2c1 | 2.76% (inactive)
55 | CCOC(=O)N1CCN(CC(=O)Nc2ccc(F)cc2)CC1 | -0.85% (inactive)
56 | CN1C(C(=O)NCC2CC2)CC2Cn3c(nc4ccccc43)C21 (stereo not given) | -0.07% (inactive)
57 | COCCNc1ncnc2c1ncn2[C@H]1CN(Cc2ccc(OC)cc2)C[C@@H](CO)O1 | 1.53% (inactive)
58 | Cc1cc(=O)oc2c1ccc1ccccc12 | 37% (active)
59 | Cc1ccnc(NS(=O)(=O)c2ccc(NC(=O)c3oc4ccc(F)cc4c3C)cc2)n1 | 1.55% (inactive)
60 | CSCCC(NC(=O)c1ccco1)C(=O)NCCc1ccc(F)cc1 (stereo not given) | 0.46% (inactive)
